The results in this text go back to PubChem BioAssay (EPA / NIEHS).

Some compounds were tested as several samples or in several runs, with calls that do not always agree. Activity calls are given as the source filed them. The calls were made as follows: active = hit-call score of the fitted dose curve at least 0.9, where 1 is the maximum; inactive = score below 0.9.

Read-out in experiment [1]: Interleukin-8 (IL8), CXCL8 (gene 3576)
The experiment is described as follows: BSK_CASM3C_IL8: BioMAP Diversity Plus: CASM3C Assay for Interleukin-8 (IL8) Biomarker Activity (AID 2283042).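 Also: IL-8 protein level quantified by ELISA.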 The following applies: primary human coronary artery smooth muscle cells; actives raise or lower the signal.

Read-out in experiment [2]: Human Leukocyte Antigen - DR isotype (HLADR), HLA-DRA (gene 3122)
In words: BSK_CASM3C_HLADR: BioMAP Diversity Plus: CASM3C Assay for Human Leukocyte Antigen - DR isotype (HLADR) Biomarker Activity (AID 2283043).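 Also: cell-surface HLA-DR protein level quantified by ELISA.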 Particulars: primary human coronary artery smooth muscle cells; actives raise or lower the signal.

Read-out in experiment [3]: Macrophage colony-stimulating factor (MCSF), CSF1 (gene 1435)
The experiment is described as follows: BSK_CASM3C_MCSF: BioMAP Diversity Plus: CASM3C Assay for Macrophage colony-stimulating factor (MCSF) Biomarker Activity (AID 2283044).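 Also: M-CSF protein amount quantified by ELISA after 24 h exposure.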 The following applies: primary human coronary artery smooth muscle cells; actives raise or lower the signal.

Read-out in experiment [4]: Low-density lipoprotein receptor (LDLR), LDLR (gene 3949)
The experiment is described as follows: BSK_CASM3C_LDLR: BioMAP Diversity Plus: CASM3C Assay for Low-density lipoprotein receptor (LDLR) Biomarker Activity (AID 2283045).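 Also: LDLR protein level on the cell surface quantified by ELISA.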 Particulars: primary human coronary artery smooth muscle cells; actives raise or lower the signal.

Read-out in experiment [5]: Monocyte Chemoattractant Protein-1 (MCP1), CCL2 (gene 6347)
In words: BSK_CASM3C_MCP1: BioMAP Diversity Plus: CASM3C Assay for Monocyte Chemoattractant Protein-1 (MCP1) Biomarker Activity (AID 2283046).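 Also: MCP-1 level quantified by ELISA 24 h after dosing.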 Particulars: primary human coronary artery smooth muscle cells; actives raise or lower the signal.

Experiment [6] is described as follows: BSK_CASM3C_Proliferation: Cell Proliferation Assessment in the BioMAP Diversity Plus: CASM3C Assay (AID 2283047).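 Also: sulforhodamine B total protein stain as relative cell number at 560 nm; sub-confluent cells exposed 48 h before staining; fitted both ways against DMSO so gain or loss of cell number.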 Particulars: primary human coronary artery smooth muscle cells.
Read-out in experiment [7]: Monokine induced gamma interferon (MIG), CXCL9 (gene 4283)
The experiment is described as follows: BSK_CASM3C_MIG: BioMAP Diversity Plus: CASM3C Assay for Monokine induced gamma interferon (MIG) Biomarker Activity (AID 2283048).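 Also: MIG protein level measured by ELISA.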 The following applies: primary human coronary artery smooth muscle cells; actives raise or lower the signal.

Read-out in experiment [8]: serum amyloid A (SAA), SAA1 (gene 6288)
In words: BSK_CASM3C_SAA: BioMAP Diversity Plus: CASM3C Assay for serum amyloid A (SAA) Biomarker Activity (AID 2283049).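 Also: SAA protein level quantified by ELISA.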 Particulars: primary human coronary artery smooth muscle cells; actives raise or lower the signal.

The nature of experiment [9]: BSK_CASM3C_SRB: Viability Assessment in the BioMAP Diversity Plus: CASM3C Assay (AID 2283050).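 Also: total protein by SRB staining as cytotoxicity measure in parallel cultures; cells exposed to compound for 24 h.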 Particulars: primary human coronary artery smooth muscle cells.
Read-out in experiment [10]: Thrombomodulin, THBD (gene 7056)
In words: BSK_CASM3C_Thrombomodulin: BioMAP Diversity Plus: CASM3C Assay for Thrombomodulin Biomarker Activity (AID 2283051).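 Also: thrombomodulin protein level measured by ELISA 24 h after dosing.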 The following applies: primary human coronary artery smooth muscle cells; actives raise or lower the signal.

On to `COC(=O)c1ccccc1C(=O)O`, for which the outcome in experiment [1], in [2], in [3], in experiment [4], in [5] and in [6] was inactive. Moreover, the outcome in experiment [7], in [8], in experiment [9] and in experiment [10] was inactive.

As for `COc1c(Cl)ccc(Cl)c1C(=O)O`, the result in [1], in [2], in experiment [3], in experiment [4], in [5] and in experiment [6] was inactive. In addition, the outcome in [7], in [8], in [9] and in experiment [10] was inactive.

On to `CC(C)(c1ccc(O)cc1)c1ccc(O)cc1`, for which the outcome in experiment [1], in experiment [2], in experiment [3], in [4], in experiment [5] and in [6] was inactive. Also, the result in [7], in experiment [8], in experiment [9] and in experiment [10] was inactive. In addition, in [10], the AC50 (commonly the concentration at which the activity in the assay is half-maximal) was 8470 nM (active).

As for `CCCN(CCC)c1c([N+](=O)[O-])cc(C(F)(F)F)c(N)c1[N+](=O)[O-]`, the result in experiment [1], in [2], in experiment [3], in [4], in experiment [5] and in experiment [7] was inactive. Besides, the outcome in [8] and in experiment [9] was inactive. For the same compound, the AC50 in experiment [6] is 28100 nM (active); in experiment [10], 3970 nM (active).

On to `O=C(O)c1ccccc1`, for which the outcome in experiment [1], in experiment [2], in experiment [3], in experiment [4], in [5] and in experiment [6] was inactive. Further, the outcome in experiment [7], in [8], in experiment [9] and in [10] was inactive.

On to `CC(=O)S[C@@H]1CC2=CC(=O)CC[C@]2(C)[C@H]2CC[C@@]3(C)[C@@H](CC[C@@]34CCC(=O)O4)[C@H]12`, for which the AC50 in experiment [1] is 23600 nM (active); in [2] it was 27300 nM (active); in [5], 20000 nM (active); in [6], 31400 nM (active). Besides, the result in [3], in [4], in experiment [7], in experiment [8], in [9] and in experiment [10] was inactive.

Consider `CCN(CC)C(=O)c1cccc(C)c1`, for which the result in experiment [1], in [2], in experiment [3], in experiment [4], in [5] and in experiment [6] was inactive. Besides, the result in experiment [7], in experiment [8], in [9] and in experiment [10] was inactive.

For the compound `COC(=O)c1ccc(CNS(C)(=O)=O)cc1S(=O)(=O)NC(=O)Nc1nc(OC)cc(OC)n1`, the result in [1], in experiment [2], in experiment [3], in experiment [4], in [5] and in experiment [6] was inactive. Further, the result in experiment [7], in experiment [8], in [9] and in experiment [10] was inactive.

In the case of `CCCOC(=O)c1ccc(C(=O)OCCC)nc1`, the outcome in experiment [1], in experiment [2], in experiment [3], in experiment [4], in experiment [5] and in experiment [6] was inactive. The result in experiment [7], in experiment [8], in experiment [9] and in [10] was inactive.

For `C[C@]12C[C@H](O)[C@H]3[C@@H](CCC4=CC(=O)CC[C@@]43C)[C@@H]1CC[C@@H]2C(=O)CO`, the AC50 in experiment [1] was 551 nM (active); in [4], 21100 nM (active); in [5], 573 nM (active); in experiment [6], 397 nM (active); in experiment [8], 668 nM (active). In addition, the result in [2], in experiment [7], in experiment [9] and in experiment [10] was inactive.

As to `CCOC(=O)C(C)Oc1ccc(Oc2nc3ccc(Cl)cc3o2)cc1` (stereo not given), the outcome in [1], in experiment [2], in experiment [3], in [4], in experiment [5] and in experiment [6] was inactive. For the same compound, the outcome in experiment [7], in experiment [8], in [9] and in experiment [10] was inactive.

For `S=C([S-])NCCNC(=S)[S-].[Mn+2]`, the result in experiment [1], in experiment [2], in [3], in experiment [4], in [5] and in experiment [7] was inactive. In addition, the outcome in experiment [8] and in experiment [9] was inactive. The concentration at half-maximal activity (AC50) in [6] is 29900 nM (active); in experiment [10] it was 27100 nM (active).

As to `CCOC(=O)c1ccc(O)cc1`, the outcome in [1], in experiment [2], in [3], in [4], in experiment [5] and in experiment [6] was inactive. Also, the result in experiment [7], in [8], in [9] and in experiment [10] was inactive.

As for `O=C(Nc1ccc([N+](=O)[O-])cc1Cl)c1cc(Cl)ccc1O`, the AC50 in experiment [1] is 2270 nM (active); in [2] it was 899 nM (active); in experiment [6], 1030 nM (active); in [7], 764 nM (active); in [8], 1560 nM (active); in experiment [9], 826 nM (active). In experiment [10], the concentration at half-maximal activity (AC50) is 643 nM (active). Moreover, the result in [3], in experiment [4] and in experiment [5] was inactive.

On to `C[C@]12CC[C@@H]3c4ccc(O)cc4C[C@@H](CCCCCCCCCS(=O)CCCC(F)(F)C(F)(F)F)[C@H]3[C@@H]1CC[C@@H]2O` (stereo not given in full), for which the result in [1], in [2], in experiment [3], in [5], in experiment [6] and in experiment [7] was inactive. Moreover, the outcome in experiment [8], in experiment [9] and in [10] was inactive. In experiment [4], the concentration at half-maximal activity (AC50) is 2730 nM (active).
